HCV inhibitor: blocks hepatitis C virus; Huh7.5.1 HCVcc-Cre infection, luciferase reporter, 44 h; 340,000 compounds, 3.4% hits; Potency, µM (series often up to 41.8 µM), without a hit: at the highest dose activity change, negative = inhibition, actives largely listed as inhibitors; AID 651820; also: potency is read from the fitted curve at half-maximal effect; % is scaled to controls: 0 for no effect and ±100 for the full control effect
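After 44 h co-culture of compound, cells and HCVcc-Cre (~0.5 moi), substrate is added for 15 min at room temperature and luciferase measured over 15 sec. Cells were seeded at 1,000/well and pre-cultured 4 h.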
HCMV inh: inhibitors of human cytomegalovirus; HFF cells, HCMV-luciferase reporter, 72 h; hits give low values; activity change, negative = inhibition, % at 57.5 µM; 410,000 compounds, 4.5% hits; AID 1259415; in the data active = activity change below about -60%; inconclusive = no clear call, values can overlap the other calls; inactive = above about -39%; also: % is scaled to controls: 0 for no effect and ±100 for the full control effect
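Two-dose cell screen: HFF monolayers treated with compounds and infected with luciferase-expressing HCMV at 1 PFU/cell, 72 h at 37C, then lysed for luciferase measurement.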
Pf growth 96h: P. falciparum growth inhibition at 96 hours | 320,000 compounds, 6.9% hits | Potency, µM (doses to about 28.7 µM), without a hit: at the highest dose activity change, negative = inhibition, usual class: inhibitors | P. falciparum luciferase reporter growth, 96 h; also: potency is read from the fitted curve at half-maximal effect; % is scaled to controls: 0 for no effect and ±100 for the full control effect
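Luminescence readout: decreased luciferase signal marks inhibited growth of reporter-expressing P. falciparum in infected red cells (2% hematocrit, 0.05% parasitemia final), exposed to compound two generations (96 h, 37 C, 5% CO2).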
Shiga inhibitor: blocks Shiga toxin action in Vero cells; inhibition, % at 38.7 µM; 290,000 compounds, 9.2% hits; Vero cells, Shiga toxin protein synthesis inhibition reporter; in the data active = inhibition mostly above about 28%, no sharp cut-off; inactive = mostly below about 43%; also: 0% is about no effect
Pf growth 48h: P. falciparum growth inhibition at 48 hours (one generation). AID 504832. Potency, µM (series often up to 28.7 µM), for inactives: at the top dose activity change, negative = inhibition, hits mostly inhibitors. 310,000 compounds, 5.9% hits. P. falciparum luciferase growth in erythrocytes, 48 h; also: potency is read from the fitted curve at half-maximal effect; % is scaled to controls: 0 for no effect and ±100 for the full control effect
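Parasite viability was followed by luminescence of a genomically integrated firefly luciferase. Cultures held 0.1% parasitemia at 2% hematocrit (final), incubated under 5% CO2 at 37 C.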
CHX counter: affects cycloheximide protein synthesis inhibition readout, counter-screen; max response, %; AID 2314; 300,000 compounds, 12% hits; cell reporter, cycloheximide protein synthesis inhibition counterscreen; in the data active = max response mostly above about 13%, no sharp cut-off; inactive = mostly below about 14%; also: read at 38.3 µM for the half of the compounds with a filed dose; 0% is about no effect
Numbers without * were called inactive; ? = inconclusive; · = no result shown. A selection: hits, their analogues and other compounds. The true share with any hit is near 21%. Unless noted, calls follow the shape of the dose curve; as a rule, active = well fitted inhibition curve with a large enough effect; inconclusive = small, poorly fitted or top-dose-only effect, or another doubt; inactive = no such curve, though single readings can be large or run the other way.

SMILES	HCV inhibitor	HCMV inh	Pf growth 96h	Shiga inhibitor	Pf growth 48h	CHX counter
Cc1ccccc1S(=O)(=O)N1C[C@H]2CON(C)[C@H]2C[C@H]1c1cccc(-c2ccc(C#N)cc2)c1	?	-20	·	·	·	·
O=C1C2CCCN2C(c2cccc(Cl)c2)N1c1ccccn1 (configuration not stated)	4%	8	2%	-21	-1%	-2
Cc1cnc(NC(=O)CC(C)c2ccccc2)s1 (configuration not stated)	?	-68*	30%	60*	4%	28*
C[C@@H](C(=O)Nc1ccc2ccccc2c1)[C@H]1C[C@]1(C)[C@H](NC(=O)c1cccnc1)c1ccccc1	?	2	5.2µM*	-15	5.2µM*	-6
COc1ccc(C(=O)N2CC(=O)Nc3ccc(C)cc3C2c2ccccc2)c(OC)c1 (configuration not stated)	·	12	·	·	·	·
O=C(Nc1ccnn1C1CCN(C(=O)c2cccc(Cl)c2)CC1)C1CC1	7%	-9	-23%	-3	-6%	24
COc1ccc(NC2CCCN(C(=O)Cn3ccc(C)n3)C2)cc1OC (configuration not stated)	4%	25	5.2µM*	-3	-15%	-1
COc1cccc(CN2CC(C(=O)N3CCOCC3)CCC2=O)c1 (configuration not stated)	9%	6	9%	66*	-6%	46*
CCCCOc1cccc(-c2nnc(N)s2)c1	0%	-16	-16%	17	-20%	25*
Cc1ccc(Nc2nc(=O)c3cccnc3s2)c(Br)c1	22%	?	8%	32	22%	19*
Cc1ccc(S(=O)(=O)NC(=O)NC(=O)N(C)S(=O)(=O)c2ccc(C)cc2)cc1	16%	17	0%	-11	23%	14
Cc1nn(-c2ccccc2)c(C)c1NC(=O)COC(=O)CC(C)c1ccccc1 (configuration not stated)	?	-63*	8%	·	25%	·
N#Cc1ccsc1NC(=O)COc1ccc(-c2nnco2)cc1	16%	25	?	99*	103%	35*
O=C(c1cc(COc2ccc(F)cc2Cl)on1)N1CCCCCCC1	-3%	0	?	40*	6%	32*
COc1ccccc1Oc1ccccc1[N+](=O)[O-]	3%	12	?	21	?	22
COc1cc(/C=N/NC(=O)c2ccc(O)cc2)ccc1OCC(=O)N1CC(C)OC(C)C1 (configuration not stated)	9%	25	11%	37*	-6%	14*
CN(C)S(=O)(=O)c1ccc(NC(=S)NC(=O)c2cccs2)cc1	-1%	-4	9.3µM*	23	13%	11*
O=C(/C=C/c1cccs1)Nc1scc(-c2ccccc2)c1C(=O)O	13%	-9	122%	92*	467%	44*
Cc1cc(NC(=O)c2ccc3nccnc3c2)ccc1Br	?	26	·	·	·	·
CCOc1ccc(C2C(C(=O)/C=C/c3ccco3)=C(O)C(=O)N2CCN2CCOCC2)cc1OC (configuration not stated)	25%	31	8%	22	10%	-4
COc1ccccc1N1CCN(Cc2cnc(-c3ccccc3)[nH]2)CC1	3%	-24	?	-3	-15%	-1
COCCN(C(=O)CSc1nnc(-c2ccncc2)n1C)c1c(N)n(CC(C)C)c(=O)[nH]c1=O	17%	44	·	·	·	·
CN(CC(=O)Nc1ccccc1N1CCCC1)S(=O)(=O)c1ccc(F)cc1	?	-15	?	·	?	·
C=CCn1c(COc2ccc(F)cc2)nnc1SCC(=O)NC1CCS(=O)(=O)C1 (configuration not stated)	7%	-20	14%	·	-19%	·
O=C(COc1ccc2c(-c3ccccc3)cc(=O)oc2c1)NCCCN1CCOCC1	-9%	20	?	23	-23%	12*
SMILES	HCV inhibitor	HCMV inh	Pf growth 96h	Shiga inhibitor	Pf growth 48h	CHX counter
CC(C)c1nnc(N2C(=O)C(O)=C(C(=O)c3cccs3)C2c2ccccc2)s1 (configuration not stated)	10%	7	-15%	55*	21%	21*
COc1ccccc1CNC(=O)CC1N=C2c3ccccc3N=C(SCC(=O)Nc3ccc(F)cc3)N2C1=O (configuration not stated)	·	35	·	·	·	·
CN(C)S(=O)(=O)c1ccc(N2CCCC2)c(C(=O)Nc2ccccc2Br)c1	?	-16	15µM*	·	13µM*	·
CC12CCC(C(=NO)C1=O)C2(C)C (configuration not stated)	17%	-29	·	·	·	·
O=c1ccc2cc(S(=O)(=O)N3CCN(c4ccc(Cl)cc4)CC3)ccc2o1	-11%	-5	31%	-2	0%	-2
CCOc1ccc2nc(N3CCCC(C(=O)Nc4ccc(OC)cc4)C3)sc2c1 (configuration not stated)	·	48	·	·	·	·
CCN1C(=O)[C@@H]2[C@@H](c3ccc(-c4ccc(F)cc4)c(OC)c3)N3CCCC[C@@]3(C(=O)OC)[C@@H]2C1=O	?	?	7.4µM*	·	10µM*	·
Cc1noc(C)c1S(=O)(=O)N1CCCC(C(=O)Nc2ccc(C(C)C)cc2)C1 (configuration not stated)	·	28	·	·	·	·
COc1cccc(CN2CC(C(=O)NCCN3CCOCC3)CCC2=O)c1 (configuration not stated)	12%	-27	15µM*	3	4%	2
N#Cc1ccc(CSc2nnc3[nH]c(=O)cc(N)n23)cc1	24%	-34	-38%	21	4.1µM*	8
Cc1cc(C)c(NC(=O)COC(=O)COc2ccc3c(C)cc(=O)oc3c2)c(Cl)c1	9%	2	21%	·	11%	·
CC1=NN(c2ccccc2)C(=O)C1C=Nc1ccc(N(C)C)cc1 (configuration not stated)	-15%	-16	?	39*	?	17*
Fc1ccc(/C=N/Nc2cc(N3CCOCC3)ncn2)cc1	-9%	9	?	-4	77%	9
N#C/C(=C\c1ccc(O)cc1)C(=O)O (tested in a mixture with another compound)	34%	?	·	·	·	·
CCCCCCNc1nc(OC)nc(N2CC3CC(C2)c2cccc(=O)n2C3)n1 (configuration not stated)	1%	18	5%	43	8.3µM*	14
COc1ccccc1Nc1nc(C)c(C(=O)Nc2ccccc2)s1	?	?	?	56	?	17
COc1ccc(NC(=O)N2CCC(C(=O)c3ccc(F)cc3)CC2)cc1	?	0	31%	8	-16%	9
CC1CCN(C(=O)COC(=O)c2cccs2)CC1	21%	-18	·	·	·	·
CC(=O)c1ccc(Nc2nc(=O)c3cccnc3s2)cc1	-2%	0	·	70*	37%	39*
CSc1nsc(SC)c1C(=O)NC(=O)Nc1cccnc1	-1%	16	2%	-2	8%	1
CCOC(=O)C(=CNc1nc(-c2ccccc2)c(C(=O)Nc2ccc(-c3ccccc3)cc2)s1)C(=O)OCC	0%	-33	15µM*	6	?	-8
CC(=O)Nc1ccc(-c2csc(Nc3cccc(C)n3)n2)cc1	13µM*	7	7%	73*	155%	50*
